High-throughput results: PubChem BioAssay, National Center for Advancing Translational Sciences (NCATS)
Most compounds without a hit are left out; they make up all but 1.8% or so of the library.
TRPML1 blocker – blocks the human TRPML1 channel; Q9GZU1; TRPML1-inducible cells, Ca2+ dye fluorescence, FDSS; active compounds read low; inhibition of EC80 agonist-evoked calcium signal; activity change, negative = inhibition, % (no concentration beside the values); hit rate 0.02% among 390,000; AID 624415; in the data active means activity change below about -50%; inconclusive means between about -30% and that limit;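 further: stimulus is agonist 54-4 at its EC80 concentration; on the % scale 0 is the no-effect control and ±100 the full control effect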
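TRPML1-DL cells, Tet-induced overnight (~16 h, 37 °C) at 1,500 cells/well, were loaded with Ca8 no-wash dye plus quencher for 45-90 min at room temperature. Compounds were pinned during FDSS kinetic reading; agonist 54-4 at EC80 (4 uM final) then added.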
GLP1R ag – GLP-1 receptor (human) agonism. P43220. HEK293 GLP-1R CRE-luciferase, luminescence, 4-6 h; cells express a hypersensitive GLP-1R form. Potency, µM (titrated, usually from 45.6 µM), without a hit: top-dose activation, most hits filed as activators. hit rate 0.007% among 380,000; further: potency means the concentration at half of the fitted maximal effect; % of control where 0% means no effect
Target sequence (P43220 whole entry, looked up): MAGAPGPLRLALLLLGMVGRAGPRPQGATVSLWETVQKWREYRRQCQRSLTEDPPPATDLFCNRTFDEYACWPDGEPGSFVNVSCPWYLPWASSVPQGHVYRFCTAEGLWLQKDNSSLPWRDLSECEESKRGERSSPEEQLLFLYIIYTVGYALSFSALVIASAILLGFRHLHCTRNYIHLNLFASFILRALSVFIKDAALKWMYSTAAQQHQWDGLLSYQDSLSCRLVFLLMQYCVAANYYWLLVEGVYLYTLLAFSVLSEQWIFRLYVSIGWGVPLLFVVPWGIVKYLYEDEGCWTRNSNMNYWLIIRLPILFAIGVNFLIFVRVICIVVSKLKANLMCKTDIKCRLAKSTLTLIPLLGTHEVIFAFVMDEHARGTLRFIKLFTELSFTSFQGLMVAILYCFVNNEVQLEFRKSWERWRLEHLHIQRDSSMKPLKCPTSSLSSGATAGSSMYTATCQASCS
GLP-1R inv ag – acts as inverse agonist at human GLP-1 receptor; Potency, µM (doses to about 38.3 µM), for inactives: top-dose activity change, negative = inhibition, actives largely listed as inhibitors; AID 624417; hit rate 1.6% among 410,000; HEK293 GLP-1R CRE-luciferase, luminescence, 24 h; GLP-1R form is constitutively active; P43220; further: potency means the concentration at half of the fitted maximal effect; on the % scale 0 is the no-effect control and ±100 the full control effect; nearly all actives have a fitted effect of over 55% in size
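Inverse agonists were sought by their lowering of basal cAMP reporter luciferase output in HEK293 cells stably carrying constitutively active human GLP-1R, after 24 h compound treatment.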
TRPML1 ag – activates the human TRPML1 channel; AID 624414; hit rate 0.12% among 410,000; Q9GZU1; TRPML1-expressing cells, Ca2+ dye fluorescence, FDSS; activation, % (test concentration not listed); in the data active means activation above about 50%; inconclusive means mostly about 30% to 49%; further: 0% is about no effect
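In this qHTS format, compounds were pin-transferred onto Ca8-dye-loaded TRPML1-DL cells induced with Tet overnight, and intracellular Ca2+ fluorescence was recorded kinetically for 110 s after a 10 s baseline. A subsequent 4uM final 54-4 (EC80) addition followed by a second 110 s read served as the antagonist phase.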
GLP1R cytotox – cytotoxicity in counter-screen for GLP-1R inverse agonists | HEK293 cAMP-luciferase reporter cells, luminescence, 24 h | Potency, µM (doses to about 38.3 µM), for the others: top-dose activity change, negative = inhibition, actives largely listed as inhibitors | hit rate 0.13% among 410,000 | AID 624418;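 further: loss of luciferase light is scored as toxicity; potency means the concentration at half of the fitted maximal effect; on the % scale 0 is the no-effect control and ±100 the full control effect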
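Seeding density was 200 cells/uL; after overnight-length (12 h) culture, 23 nL compounds went on for 24 h at 37 °C. Readout used a luciferase detection reagent, luminescence taken after 12 min at room temperature.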
* hit, by the source's call; ? = inconclusive; / = no result given. Unless noted, the call rests on the fitted dose curve; in most records, active means well fitted curve in the direction sought with a large enough effect; inconclusive means small, poorly fitted or top-dose-only effect, or another doubt; inactive means no such curve, though single readings can be large; an effect the other way counts as inactive or inconclusive.

SMILES | TRPML1 blocker | GLP1R ag | GLP-1R inv ag | TRPML1 ag | GLP1R cytotox
CCCOc1ccc(/C=c2\sc3nc(-c4ccco4)nn3c2=O)cc1OCC | -1 | -19% | 2% | 0 | 39%
O=C(CN1CCN(c2ccc(Cl)cc2)CC1)Nc1ccc(F)c(F)c1 | 18 | -12% | 2.8µM* | 1 | 5%
Cn1c(SCC(=O)N2CCOCC2)ncc(C(=O)Nc2ccc(F)cc2)c1=O | 15 | / | 5% | 1 | -6%
O=C(Nc1cc(-c2ccccc2)nn1C1CCCCC1)c1ccc(Cl)cc1 | -7 | -2% | 10µM* | -1 | -18%
O=C(CC1Sc2ccccc2NC1=O)Nc1cccc(C(F)(F)F)c1 (configuration not stated) | -3 | 9% | ? | 2 | -18%
Cc1ccc2nc(-c3ccc(C)o3)c(Nc3ccc(Cl)cc3)n2c1 | / | / | / | -1 | /
COc1ccc(C(=O)NC2CCCCCC2)cc1OC1CCN(C(C)=O)CC1 | 42 | 3% | 32% | -1 | 11%
COc1ccc(CNC(=O)C(c2ccc(C)o2)N(Cc2cccs2)C(=O)Cc2cccs2)cc1 (configuration not stated) | 6 | -6% | 8.9µM* | 2 | ?
CCN1C(=O)[C@H]2[C@@H](c3ccc(-c4cccc(Cl)c4)cc3)N3CCCC[C@@]3(C(=O)OC)[C@H]2C1=O | 5 | -1% | 10µM* | 0 | -24%
COC(=O)CSc1nc(N2CCCCC2)c2c(c1C#N)CCCC2 | 2 | -1% | 10µM* | -1 | 21%
Cc1ccc(C(=O)NNC(=S)NC(=O)c2ccc(Cl)cc2)cc1 | -17 | -10% | 0% | 61* | 17%
CCOC(=O)c1cnc2ccc(OCC)cc2c1Nc1ccc(OCc2ccccc2Cl)cc1 | -9 | / | ? | 0 | 8%
O=C(/C=C/c1cccc([N+](=O)[O-])c1)NCCSCc1c(Cl)cccc1Cl | 6 | 7% | ? | 0 | 10%
CCOC(=O)C1=CN(Cc2cccc(F)c2)S(=O)(=O)NC1c1ccc(F)c(Cl)c1 (configuration not stated) | 67 | -1% | ? | 0 | 0%
N=C1/C(=C\c2coc3ccccc3c2=O)C(=O)N=C2SC(c3ccncc3)=NN12 | -14 | 0% | 16% | 112* | -11%
CCc1c(C)sc2c1CCN(C(=O)Nc1cc(OC)c(OC)c(OC)c1)C2c1ccccc1 (configuration not stated) | -1 | / | 10µM* | -1 | -5%
COc1cccc([C@@H]2Oc3ccc(Br)cc3C(=O)[C@H]2OC(=O)NC2CCCC2)c1 | 1 | -3% | 11µM* | 4 | 0%
COc1ccc(NC(=O)CC2C(=O)N(c3cccc(OC)c3)C(=O)N2CCC2=CCCCC2)cc1 (configuration not stated) | -2 | / | ? | 2 | -12%
Cc1c(Cl)ccc2c(C(=O)NCCN3CCCCC3)cc(-c3ccccn3)nc12 | -12 | 5% | 3.5µM* | 1 | ?
CCN(Cc1ccccc1)c1ccc(N=Nc2nn(C)c(C)c2[N+](=O)[O-])cc1 | 34 | 1% | ? | 2 | ?
O=C(NCCc1ccc(Cl)cc1)c1ccc2c(c1)N(Cc1cccc(Cl)c1)C(=O)c1ccccc1S2(=O)=O | -18 | / | -30% | 2 | -6%
CCOc1ccccc1-n1nnc(-c2nc(-c3ccccc3C)no2)c1C | 49 | / | 10% | 4 | 1%
O=C(NNC(=O)c1cc(-c2ccccc2)nc2ccccc12)Nc1cccc(Cl)c1 | -14 | -32% | 13µM* | 2 | 2%
CN(C)c1ccc(/C=C/c2c(F)cnc3ccccc23)cc1 | / | / | / | 4 | /
COc1ccc(C(CNC(=O)c2cccc(NS(=O)(=O)c3ccc(C)c(F)c3)c2)N(C)C)cc1 (configuration not stated) | -4 | 10% | 11µM* | 1 | -18%
SMILES | TRPML1 blocker | GLP1R ag | GLP-1R inv ag | TRPML1 ag | GLP1R cytotox
S=C1Nc2ccccc2CS1 | -29 | -7% | ? | 0 | ?
COc1ccc(-c2noc(CCC(=O)NCC3CCN(Cc4cccc(C)c4)CC3)n2)cc1 | 3 | 3% | 11µM* | -1 | -29%
Cc1cc(C)c(CN2CCN(C(=O)Cn3cnc4c(OCc5ccccc5)ncnc43)CC2)c(C)c1 | 0 | 0% | 6.3µM* | 0 | -11%
CC(C)(c1ccccc1)c1ccc(OCCCN2CCNCC2)cc1 | 6 | 12% | 1.1µM* | 0 | ?
O=C(NCC12CC3CC(CC(C3)C1)C2)c1cc2n(n1)C(C(F)(F)F)CC(c1ccco1)N2 (configuration not stated) | 2 | 1% | 3.5µM* | 2 | -9%
CC1(C(=O)NCc2ccc(C(F)(F)F)cc2)CCN1Cc1ccccc1OC(F)F (configuration not stated) | / | 5% | ? | 0 | 3%
OCC1(Cc2ccccc2Cl)CCN(C/C=C/c2ccccc2)CC1 | 17 | 6% | 10µM* | 1 | -22%
CCCN(CCC)S(=O)(=O)c1ccc(Cl)c([N+](=O)[O-])c1 | -6 | -8% | ? | 1 | 13µM*
CCN(c1ccccc1)S(=O)(=O)c1ccc(N2CCN(c3ccc(O)cc3)CC2)nc1 | -7 | 4% | 4.5µM* | 0 | -26%
COc1ccc(-c2oc(NC(=O)CCl)c(C#N)c2-c2ccc(OC)cc2)cc1 | 2 | -12% | 2.2µM* | 0 | ?
Cc1ccc(-n2ncc3c(NCCC4=CCCCC4)ncnc32)cc1 | 68 | / | -21% | 4 | 14%
COc1ccccc1C(=O)COC(=O)C1(C)CC1(Cl)Cl (configuration not stated) | 6 | 1% | 10µM* | 0 | 10%
CCc1ccc(Nc2n[n+](-c3ccccc3)c(-c3c(Cl)cccc3Cl)s2)cc1 | 41 | 1% | ? | -1 | 7.9µM*
CC1CC(C)CN(S(=O)(=O)c2ccc(C(=O)NCc3ccc4c(c3)OCO4)cc2)C1 (configuration not stated) | 34 | 5% | 10µM* | 3 | 22%
COC(=O)N/N=C/c1cccs1 | 3 | 8% | 1% | 4 | -11%
CSc1ccc(CCNC(=O)CCCn2c(=O)c3cccn3c3ccccc32)cc1 | -17 | / | -4% | 3 | -11%
CCc1nc2c(OCc3ccc(Cl)cc3)cccn2c1N(C)C(=O)c1ccco1 | / | 0% | 10µM* | 1 | -23%
COc1ccc2c(c1)C=C/C2=C\c1ccc(N(C)C)cc1 | / | / | / | -1 | /
CC(C)NC(=O)CSc1nc2ccccc2n1-c1ccccc1 | -6 | 24% | ? | 2 | -11%
CC12CCC(C(=O)N3CCc4ccccc43)(CC1=O)C2(C)C (configuration not stated) | 13 | 0% | 13µM* | 0 | -3%
